One assay concerns the target Hexose transporter 1 (Plasmodium falciparum) (UniProt O97467). Kind of assay: ST_JUDE_LEISH: Cytotoxicity at 2uM final concentration against transgenic Leishmania Mexicana promastigotes LmPfHT that are glucose transport deficient and complemented with the Plasmodium falciparum hexose transporter. Activity is measured by DNA content using SYBR green in vitro. In kind it is functional.
As for `COc1ccc2c(c1)c(C1CCN(CCCCNC(=O)c3ccc(-c4ccc(C(F)(F)F)cc4)cc3)CC1)cn2C(C)C`, the inhibition was determined as 1.93%.
On the same count and under the same terms, under `O=C(NCC(CCN1CCC(c2c[nH]c3ccccc23)CC1)c1ccccc1)Nc1ccc(Cl)c(Cl)c1` (stereo not drawn) stands 2.72%; under `c1cc(CNCCc2ccncc2)cc(-c2ccc(-c3nc4ccccc4[nH]3)s2)c1`, -0.86%.
On to `O=C(Nc1ccc(N2CCCCC2)c(Cl)c1)c1ccco1`, for which the inhibition came to 0.86%.
For `O=C(CCCc1ccccc1)Nc1cccc(N2CCC(N3CCN(c4ccccc4O)CC3)CC2)c1`, the inhibition is 7.32%.
For the compound `Cc1cn(CC(=O)Nc2cccc(-c3cccc(-c4nc5cccc(C)c5[nH]4)c3)c2)c(=O)[nH]c1=O`, the inhibition turned out to be 3.47%.
Same read-out and setting: the same measure for `Cc1cc(I)ccc1Nc1nc2nonc2nc1Nc1ccc(I)cc1C`: 9.02%; for `COc1ccc(CNCc2ccc(F)cc2)cc1-c1ccc(OC)c(S(=O)(=O)NCCN2CCCC2)c1`: 6.27%; for `COc1cc(C=NNc2cc(C)nc3c(OC)cccc23)cc(OC)c1OC`: 3.3%.
Turning to `CCN(CC)S(=O)(=O)c1ccc(C(=O)Oc2ccccc2N(Cc2ccc(OC)cc2)C2=NS(=O)(=O)c3ccccc32)cc1`, the inhibition worked out at 2.22%.
Still for that read-out and setting: the same measure for `CSc1nnc2n(Cc3ccccc3)c(=O)c3c(n12)-c1ccccc1CC31CCCCC1`: 0.86%; for `COc1cc2nc(NCCc3ccccc3)nc(NCc3cc(C)no3)c2cc1OC`: 4.61%; for `CC(C)(C)OC(=O)Cn1cnc2cc(NC(=O)c3cc([N+](=O)[O-])cc([N+](=O)[O-])c3)ccc21`: 4.11%.
On the same count and under the same terms, under `CC(=O)N1CCC(C(=O)Nc2ccc(-c3cccc(-c4nc5cc(C(F)(F)F)ccc5[nH]4)c3)cc2)CC1` stands 3.33%; under `Cc1cccc2nc(-c3ccc(-c4ccc(NC(=O)NCc5cccc(F)c5)cc4)cc3)[nH]c12`, 12.2%; under `Cc1cccc2nc(-c3ccc(-c4cccc(CN5CCC(CO)CC5)c4)s3)[nH]c12`, 0.4%.
Same read-out and setting: the same measure for `O=C(O)CNCC(O)c1ccccc1` (stereo not drawn): -0.04%; for `Cc1cc(CN2CCC(Nc3ncc(-c4ccsc4)c4nc(C(F)(F)F)ccc34)CC2)no1`: 6.03%; for `CCCCN(Cc1cnccc1-c1ccc(Br)cc1)c1ccc(C(O)(C(F)(F)F)C(F)(F)F)cc1`: 3.75%.
For the compound `Oc1cc(NC[C@H]2CCC[C@@H]2NCc2cc(Br)cc(Br)c2)nc2ccccc12`, the inhibition turned out to be 4.07%.
The same measure, in the same setting: the same measure for `CCOC(=O)c1nc(-c2cc(Cl)nc(Cl)c2)[nH]c1NC(=S)NCc1ccc(NS(C)(=O)=O)cc1`: -1.98%; for `CCN(CC)CCOC(=O)c1ccc(NC(=O)c2cc(-c3ccc(C)cc3)nc3ccccc23)cc1`: 0.95%; for `O=C(Nc1ccc(-c2csc(-c3nc4ccccc4[nH]3)c2)cc1)Nc1ccc(F)c(F)c1F`: 2.98%.
Consider `COc1ccc(Nc2nccc(N3CCC(NC(=O)Nc4cccc(OC)c4)C3)n2)cc1` (stereo not drawn), for which the inhibition is 0.74%.
For the compound `CCCCNCc1ccc(-c2nc(CN(CCCn3ccnc3)C(=O)Nc3ccc(CC)cc3)cs2)cc1`, the inhibition stood at 6.29%.
Still for that read-out and setting: the same measure for `CCn1c(C)cc(C=C2SC(=Nc3ccccc3)NC2=O)c1C`: 4.18%; for `Cc1[nH]c2ccc(-c3ccc(N(C)C)cc3)cc2c(=O)c1Cl`: 3.7%.
Same read-out and setting: under `CCN1C(=O)C(CC(=O)Nc2cccc(Cl)c2)N(Cc2ccc(OC)c(OC)c2)C1=S` (stereo not drawn) stands 4.35%; under `Oc1cc(Nc2ccnc3cc(I)ccc23)c(F)cc1Cl`, 2.02%.
The same measure, in the same setting: under `CC(=O)NCC(=O)NC1=NC(=N)N(OCc2ccc3ccccc3c2)C(C)(C)N1` stands 1.66%.
As to `CN(C)c1cccc(-c2cnc3ccc(NCc4cccc(Cl)c4)nn23)c1`, the inhibition stood at 2.01%.
On the same count and under the same terms, under `COc1ccc(C=NN=c2cc(C)[nH]c3ccccc23)c2ccccc12` stands 6.92%.
Still for that read-out and setting: under `CCCc1cc(Cc2cnc(N)nc2N)cc(OC)c1OC` stands 2.78%; under `CCC(=O)N[C@@H]1CN[C@@H](C#Cc2cc3c(Nc4ccc(OCc5cccc(F)c5)c(Cl)c4)ncnc3s2)C1`, 0.3%.
On to `CC(C)(CNCc1cc(Cl)cc(Cl)c1)c1nc(-c2ccnc(N)n2)c(-c2ccc(Cl)c(O)c2)[nH]1`, for which the inhibition is 0.95%.
On the same count and under the same terms, the same measure for `COc1ccc(C2CC(=O)C3=C(C2)NC(C)=C(C(=O)OC2CCCC2)C3c2cccc(O)c2)cc1OC` (stereo not drawn): 1.05%; for `Cc1ccc2c(=O)cc(CCc3cccc(F)c3F)n(CC(=O)N(Cc3ccc(-c4ccc(C(F)(F)F)cc4)cc3)C3CCN(C)CC3)c2n1`: 0.92%.
For the compound `c1cncc(-c2cc(N3CCCCC3)nc(-c3ccncc3)n2)c1`, the inhibition was 6.14%.
Turning to `O=S(=O)(c1cccc(C(F)(F)F)c1)N1CCC(CO)(Cc2cccc(C(F)(F)F)c2)CC1`, the inhibition amounted to 6.86%.

The next assay deals with Glucose transporter (Leishmania mexicana) (UniProt O61059). Kind of assay: ST_JUDE_LEISH: Cytotoxicity at 2uM final concentration against transgenic Leishmania Mexicana promastigotes LmGT2 that are glucose transport deficient and complemented with the L. Mexicana glucose transporter 2. Activity is measured by DNA content using SYBR green in vitro. In kind it is functional.
As for `COc1ccc2c(c1)c(C1CCN(CCCCNC(=O)c3ccc(-c4ccc(C(F)(F)F)cc4)cc3)CC1)cn2C(C)C`, the inhibition was 0.76%.
On the same count and under the same terms, the same measure for `O=C(NCC(CCN1CCC(c2c[nH]c3ccccc23)CC1)c1ccccc1)Nc1ccc(Cl)c(Cl)c1` (stereo not drawn): 2.16%; for `c1cc(CNCCc2ccncc2)cc(-c2ccc(-c3nc4ccccc4[nH]3)s2)c1`: -0.99%; for `O=C(Nc1ccc(N2CCCCC2)c(Cl)c1)c1ccco1`: -1.58%.
Same read-out and setting: under `O=C(CCCc1ccccc1)Nc1cccc(N2CCC(N3CCN(c4ccccc4O)CC3)CC2)c1` stands 7.72%; under `Cc1cn(CC(=O)Nc2cccc(-c3cccc(-c4nc5cccc(C)c5[nH]4)c3)c2)c(=O)[nH]c1=O`, 5.03%; under `Cc1cc(I)ccc1Nc1nc2nonc2nc1Nc1ccc(I)cc1C`, 9.11%.
The same measure, in the same setting: the same measure for `COc1ccc(CNCc2ccc(F)cc2)cc1-c1ccc(OC)c(S(=O)(=O)NCCN2CCCC2)c1`: 4.28%; for `COc1cc(C=NNc2cc(C)nc3c(OC)cccc23)cc(OC)c1OC`: 3.68%.
For the compound `CCN(CC)S(=O)(=O)c1ccc(C(=O)Oc2ccccc2N(Cc2ccc(OC)cc2)C2=NS(=O)(=O)c3ccccc32)cc1`, the inhibition stood at 2.59%.
The same measure, in the same setting: under `CSc1nnc2n(Cc3ccccc3)c(=O)c3c(n12)-c1ccccc1CC31CCCCC1` stands 0.02%; under `COc1cc2nc(NCCc3ccccc3)nc(NCc3cc(C)no3)c2cc1OC`, 2.42%.
Same read-out and setting: the same measure for `CC(C)(C)OC(=O)Cn1cnc2cc(NC(=O)c3cc([N+](=O)[O-])cc([N+](=O)[O-])c3)ccc21`: 3.89%.
Same read-out and setting: the same measure for `CC(=O)N1CCC(C(=O)Nc2ccc(-c3cccc(-c4nc5cc(C(F)(F)F)ccc5[nH]4)c3)cc2)CC1`: 1.24%; for `Cc1cccc2nc(-c3ccc(-c4ccc(NC(=O)NCc5cccc(F)c5)cc4)cc3)[nH]c12`: 10.3%; for `Cc1cccc2nc(-c3ccc(-c4cccc(CN5CCC(CO)CC5)c4)s3)[nH]c12`: 1.75%.
In the case of `O=C(O)CNCC(O)c1ccccc1` (stereo not drawn), the inhibition is 0.29%.
The same measure, in the same setting: under `Cc1cc(CN2CCC(Nc3ncc(-c4ccsc4)c4nc(C(F)(F)F)ccc34)CC2)no1` stands 5.5%; under `CCCCN(Cc1cnccc1-c1ccc(Br)cc1)c1ccc(C(O)(C(F)(F)F)C(F)(F)F)cc1`, 0%.
Same read-out and setting: the same measure for `Oc1cc(NC[C@H]2CCC[C@@H]2NCc2cc(Br)cc(Br)c2)nc2ccccc12`: 3.27%; for `CCOC(=O)c1nc(-c2cc(Cl)nc(Cl)c2)[nH]c1NC(=S)NCc1ccc(NS(C)(=O)=O)cc1`: -1.67%; for `CCN(CC)CCOC(=O)c1ccc(NC(=O)c2cc(-c3ccc(C)cc3)nc3ccccc23)cc1`: 1.21%.
Consider `O=C(Nc1ccc(-c2csc(-c3nc4ccccc4[nH]3)c2)cc1)Nc1ccc(F)c(F)c1F`, for which the inhibition is 2.02%.
Still for that read-out and setting: under `COc1ccc(Nc2nccc(N3CCC(NC(=O)Nc4cccc(OC)c4)C3)n2)cc1` (stereo not drawn) stands 0.51%.
Regarding `CCCCNCc1ccc(-c2nc(CN(CCCn3ccnc3)C(=O)Nc3ccc(CC)cc3)cs2)cc1`, the inhibition amounted to 6.91%.
Same read-out and setting: the same measure for `CCn1c(C)cc(C=C2SC(=Nc3ccccc3)NC2=O)c1C`: 2.93%; for `Cc1[nH]c2ccc(-c3ccc(N(C)C)cc3)cc2c(=O)c1Cl`: 2.73%.
On the same count and under the same terms, under `CCN1C(=O)C(CC(=O)Nc2cccc(Cl)c2)N(Cc2ccc(OC)c(OC)c2)C1=S` (stereo not drawn) stands 0.57%.
The same measure, in the same setting: under `Oc1cc(Nc2ccnc3cc(I)ccc23)c(F)cc1Cl` stands 3.58%; under `CC(=O)NCC(=O)NC1=NC(=N)N(OCc2ccc3ccccc3c2)C(C)(C)N1`, 0.35%; under `CN(C)c1cccc(-c2cnc3ccc(NCc4cccc(Cl)c4)nn23)c1`, 1.77%.
For `COc1ccc(C=NN=c2cc(C)[nH]c3ccccc23)c2ccccc12`, the inhibition was 2.26%.
Same read-out and setting: under `CCCc1cc(Cc2cnc(N)nc2N)cc(OC)c1OC` stands 0.24%; under `CCC(=O)N[C@@H]1CN[C@@H](C#Cc2cc3c(Nc4ccc(OCc5cccc(F)c5)c(Cl)c4)ncnc3s2)C1`, 1.72%; under `CC(C)(CNCc1cc(Cl)cc(Cl)c1)c1nc(-c2ccnc(N)n2)c(-c2ccc(Cl)c(O)c2)[nH]1`, 2.11%.
With `COc1ccc(C2CC(=O)C3=C(C2)NC(C)=C(C(=O)OC2CCCC2)C3c2cccc(O)c2)cc1OC` (stereo not drawn), the inhibition was found to be 0.17%.
The same measure, in the same setting: under `Cc1ccc2c(=O)cc(CCc3cccc(F)c3F)n(CC(=O)N(Cc3ccc(-c4ccc(C(F)(F)F)cc4)cc3)C3CCN(C)CC3)c2n1` stands 1.01%; under `c1cncc(-c2cc(N3CCCCC3)nc(-c3ccncc3)n2)c1`, 4.53%; under `O=S(=O)(c1cccc(C(F)(F)F)c1)N1CCC(CO)(Cc2cccc(C(F)(F)F)c2)CC1`, 7.55%.
